The values below come from PubChem BioAssay.

Each structure is given as a SMILES string. Active and inactive are the calls of the source.

A short description of experiment [1]: small molecules captured by biotinylated probe aFSTL3 – biochemical, small-molecule microarray, fluorescence 635/667, stem cell growth factor project, primary screen (AID 1064).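 Further: measures binding of the biotinylated anti-FSTL3 antibody to printed compounds.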 The settings on record: higher = more signal.
Experiment [2] in a line: binders from COS7 lysate, DM2A8 probe, primary screen, torsin A project, cell lysate, small-molecule microarray, fluorescence 635/667 (AID 1065). The settings on record: higher = more signal, COS7 lysate expressing mutant human TOR1A.
A short description of experiment [3]: small molecules captured by biotinylated probe aFGF2 – biochemical, small-molecule microarray, fluorescence 635/667, stem cell growth factor project, primary screen (AID 1067).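 Further: measures binding of biotinylated aFGF2 protein to printed compounds on slides; z-score merges feature fluorescence and signal-to-noise across triplicate slides.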 The settings on record: higher = more signal.
The nature of experiment [4]: small molecules captured by biotinylated probe aFGF10 – biochemical, small-molecule microarray, fluorescence 635/667, stem cell growth factor project, primary screen (AID 1071).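 Further: score merges 667 nm spot intensity and signal to noise from triplicate slides.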 The settings on record: higher = more signal.
The target of experiment [5] is Neurogenic locus notch homolog protein 2 (Homo sapiens) (UniProt Q04721). Kind of experiment: small molecules binding Notch2 protein – biochemical, small-molecule microarray, 635 nm fluorescence, stem cell growth factors, primary screen (AID 1073). The settings on record: higher = more signal.
Chain of Neurogenic locus notch homolog protein 2 (Homo sapiens) (Q04721 whole entry, looked up, canonical isoform): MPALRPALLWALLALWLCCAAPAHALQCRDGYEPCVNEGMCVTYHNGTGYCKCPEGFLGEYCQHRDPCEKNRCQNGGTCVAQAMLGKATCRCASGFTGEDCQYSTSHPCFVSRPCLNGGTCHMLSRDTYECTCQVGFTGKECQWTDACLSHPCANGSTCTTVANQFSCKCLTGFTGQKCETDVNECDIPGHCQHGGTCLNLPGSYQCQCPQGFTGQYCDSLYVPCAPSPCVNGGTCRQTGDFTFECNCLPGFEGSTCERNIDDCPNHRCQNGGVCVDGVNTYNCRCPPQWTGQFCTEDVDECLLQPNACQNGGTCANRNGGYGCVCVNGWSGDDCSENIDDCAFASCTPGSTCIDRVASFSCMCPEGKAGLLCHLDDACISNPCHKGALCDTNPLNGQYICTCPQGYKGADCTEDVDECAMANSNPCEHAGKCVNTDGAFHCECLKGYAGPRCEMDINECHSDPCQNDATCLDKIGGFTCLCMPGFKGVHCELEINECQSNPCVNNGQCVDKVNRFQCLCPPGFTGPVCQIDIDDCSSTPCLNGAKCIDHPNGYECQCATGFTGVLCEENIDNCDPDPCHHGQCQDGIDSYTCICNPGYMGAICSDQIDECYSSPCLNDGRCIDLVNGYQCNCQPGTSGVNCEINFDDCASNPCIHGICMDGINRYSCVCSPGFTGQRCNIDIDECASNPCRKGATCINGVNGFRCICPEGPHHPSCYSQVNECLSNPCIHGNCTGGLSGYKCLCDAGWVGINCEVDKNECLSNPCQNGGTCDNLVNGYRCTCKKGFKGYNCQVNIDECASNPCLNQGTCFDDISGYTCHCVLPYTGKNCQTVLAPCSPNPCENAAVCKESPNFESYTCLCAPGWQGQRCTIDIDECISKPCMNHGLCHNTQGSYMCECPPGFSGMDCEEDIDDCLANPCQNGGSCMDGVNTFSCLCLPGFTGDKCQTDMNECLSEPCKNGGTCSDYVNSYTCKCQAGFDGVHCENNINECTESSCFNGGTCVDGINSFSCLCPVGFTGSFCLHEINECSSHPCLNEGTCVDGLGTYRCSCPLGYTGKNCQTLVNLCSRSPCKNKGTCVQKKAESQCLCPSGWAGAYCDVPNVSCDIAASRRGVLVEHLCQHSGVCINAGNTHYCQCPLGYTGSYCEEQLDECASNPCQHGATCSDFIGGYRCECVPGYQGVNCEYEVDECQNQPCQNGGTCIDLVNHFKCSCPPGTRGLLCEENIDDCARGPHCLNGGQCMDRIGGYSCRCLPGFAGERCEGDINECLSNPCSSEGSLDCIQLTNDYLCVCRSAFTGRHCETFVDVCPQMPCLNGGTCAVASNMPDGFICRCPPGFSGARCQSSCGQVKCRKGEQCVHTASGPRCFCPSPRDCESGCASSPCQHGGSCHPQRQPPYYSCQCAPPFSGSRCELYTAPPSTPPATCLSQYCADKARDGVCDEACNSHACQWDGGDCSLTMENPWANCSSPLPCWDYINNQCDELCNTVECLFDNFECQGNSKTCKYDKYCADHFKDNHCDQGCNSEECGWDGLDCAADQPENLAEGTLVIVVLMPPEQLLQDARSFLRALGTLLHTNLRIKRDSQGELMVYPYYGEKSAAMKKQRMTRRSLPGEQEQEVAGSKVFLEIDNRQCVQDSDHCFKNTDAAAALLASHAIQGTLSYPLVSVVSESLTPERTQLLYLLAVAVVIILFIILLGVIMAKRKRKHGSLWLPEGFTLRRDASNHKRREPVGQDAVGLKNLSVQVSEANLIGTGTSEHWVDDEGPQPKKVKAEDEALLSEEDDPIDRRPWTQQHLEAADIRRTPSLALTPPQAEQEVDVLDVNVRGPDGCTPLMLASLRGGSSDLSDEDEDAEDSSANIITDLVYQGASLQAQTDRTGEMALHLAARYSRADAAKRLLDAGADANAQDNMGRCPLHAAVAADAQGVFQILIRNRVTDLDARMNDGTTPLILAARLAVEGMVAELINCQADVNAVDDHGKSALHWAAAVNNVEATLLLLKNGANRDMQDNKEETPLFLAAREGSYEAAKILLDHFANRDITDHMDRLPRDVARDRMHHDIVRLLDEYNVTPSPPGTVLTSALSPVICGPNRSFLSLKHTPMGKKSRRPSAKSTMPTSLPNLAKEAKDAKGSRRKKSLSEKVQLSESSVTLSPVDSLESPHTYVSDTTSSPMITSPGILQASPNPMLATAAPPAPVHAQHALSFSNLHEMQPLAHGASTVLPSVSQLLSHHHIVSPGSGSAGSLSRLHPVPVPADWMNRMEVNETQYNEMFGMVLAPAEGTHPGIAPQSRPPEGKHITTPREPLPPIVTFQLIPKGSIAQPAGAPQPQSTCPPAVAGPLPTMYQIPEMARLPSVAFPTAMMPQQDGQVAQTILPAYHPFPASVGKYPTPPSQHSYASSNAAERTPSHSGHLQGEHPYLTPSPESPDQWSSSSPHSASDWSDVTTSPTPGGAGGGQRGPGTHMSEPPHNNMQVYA
In experiment [6] the target is Pro-neuregulin-1, membrane-bound isoform (Homo sapiens) (UniProt Q02297). Kind of experiment: small molecules binding neuregulin-1 protein – biochemical, small-molecule microarray, fluorescence 635/667, psychiatric disease protein project, primary screen (AID 1075).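 Further: score combines 667 nm spot fluorescence with signal to noise.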 The note with it: NRG1 binding, 635 nm fluorescence, higher = more signal.
Chain of Pro-neuregulin-1, membrane-bound isoform (Homo sapiens) (Q02297 whole entry, looked up, the tested form may be a part, canonical isoform): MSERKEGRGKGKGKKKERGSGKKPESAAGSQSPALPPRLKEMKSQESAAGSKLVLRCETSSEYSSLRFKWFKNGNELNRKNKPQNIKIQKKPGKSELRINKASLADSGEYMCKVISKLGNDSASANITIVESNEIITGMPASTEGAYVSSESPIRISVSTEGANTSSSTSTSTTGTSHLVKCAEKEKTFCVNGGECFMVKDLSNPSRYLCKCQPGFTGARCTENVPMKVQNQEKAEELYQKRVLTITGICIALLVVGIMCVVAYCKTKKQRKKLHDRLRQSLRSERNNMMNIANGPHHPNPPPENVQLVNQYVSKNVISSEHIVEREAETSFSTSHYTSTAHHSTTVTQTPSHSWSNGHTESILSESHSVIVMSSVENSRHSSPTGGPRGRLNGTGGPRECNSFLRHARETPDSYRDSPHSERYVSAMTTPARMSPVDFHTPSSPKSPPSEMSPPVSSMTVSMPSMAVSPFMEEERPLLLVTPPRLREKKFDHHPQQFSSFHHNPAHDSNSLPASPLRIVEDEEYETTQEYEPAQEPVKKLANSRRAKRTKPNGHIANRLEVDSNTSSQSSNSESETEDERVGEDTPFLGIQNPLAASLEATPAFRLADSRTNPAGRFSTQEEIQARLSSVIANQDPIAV
Experiment [7] has as its system Neuregulin-1 EGF-like domain. As to the kind of experiment: small molecules binding NRG1 EGF domain – biochemical, small-molecule microarray, 635 nm fluorescence, primary screen (AID 1081).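 Further: binding of the protein to compounds printed on small-molecule microarray slides.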 The note with it: higher = more signal.
A short description of experiment [8]: FRG1 expression reporter modulators in myotubes – cell-based, C2C12 myotubes, firefly/Renilla luciferase, luminescence, FRG1 inhibition for FSHD, primary screen (AID 1084). The note with it: FRG1 promoter luciferase, higher = more signal, called active from +8 up or from −8 down.
Experiment [9] in a line: small molecules captured by biotinylated probe aFST – biochemical, small-molecule microarray, fluorescence 635/667, stem cell growth factor project, primary screen (AID 1086).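 Further: score merges 667 nm fluorescence with signal-to-noise of each printed compound spot.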 The note with it: higher = more signal.
A short description of experiment [10]: binders of probe aHhip on microarray, primary screen, stem cell growth factor project, biochemical, small-molecule microarray, fluorescence 635/667 (AID 1087).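 Further: score merges spot fluorescence at 667nm with spot signal to noise ratio.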 The settings on record: higher = more signal.
Experiment [11] relates to PRMT1 (protein arginine N-methyltransferase 1). As to the kind of experiment: small molecules binding arginine methyltransferase PRMT1 – biochemical, small-molecule microarray, 635 nm fluorescence, primary screen (AID 1088).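 Further: binding of Prmt1 protein to compounds spotted on small-molecule microarray slides.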 The note with it: higher = more signal.
A short description of experiment [12]: growth effects on S. cerevisiae YJM789 – YJM789 clinical isolate, OD600, 24 h, basal, primary screen (AID 1089).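 Further: growth of clinical yeast isolate S. cerevisiae YJM 789 seeded 1000 cells per well; test concentration not given here.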 The note with it: higher = more signal, called active from +8 up or from −8 down.
Experiment [13] can be described thus: S. pombe growth modifiers, basal conditions – strain 972, OD600, 24 h, no modulator, primary screen (AID 1090).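 Further: basal condition with compound alone and no growth modifier present; test concentration not given here.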 The note with it: S. pombe 972 growth, higher = more signal, called active from +8 up or from −8 down.
A short description of experiment [14]: budding yeast growth modifiers under rapamycin – strain BY4716, OD600, 96 h, primary screen (AID 1091). Further: test concentration not given here. The note with it: S. cerevisiae BY4716 + rapamycin, higher = more signal, called active from +8 up or from −8 down.
Experiment [15] concerns the target Torsin-1A-interacting protein 2 (Homo sapiens) (UniProt Q8NFQ8). Kind of experiment: small molecules binding lysate-expressed LULL1 – cell lysate, human LULL1 lysate, 635/667 nm fluorescence, primary screen (AID 1092).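 Further: probe is lysate of COS7 cells overexpressing human LULL1; score merges per-feature 667 nm fluorescence with signal-to-noise.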 The note with it: small-molecule microarray, hLULL1 lysate binding, 635 nm fluorescence; higher = more signal.
Experiment [16] in a line: optical density change of DRC41 E. coli – strain DRC41, OD650, 24 h, E. coli filamentation project, primary screen (AID 1093).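 Further: MC1000 strain lacking acrAB efflux and sulA so SOS filamentation is blocked; test concentration not given here.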 The note with it: E. coli DRC41 growth, higher = more signal, called active from +8 up or from −8 down.
Experiment [17] can be described thus: probe aLefty2 binding to arrayed compounds – biochemical, biotinylated probe, 635/667 nm fluorescence, primary screen (AID 1094).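 Further: score merges spot fluorescence near 667 nm with spot signal-to-noise ratio.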 The note with it: small-molecule microarray, higher = more signal.
Experiment [18] deals with Noggin (protein binding on small-molecule microarray). Kind of experiment: small molecules binding Noggin protein – biochemical, 635/667 nm fluorescence, primary screen (AID 1095).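 Further: score merges 667 nm feature fluorescence with signal to noise over triplicate slides.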 The settings on record: 635 nm fluorescence, higher = more signal.
For experiment [19], the target named is Neurogenic locus notch homolog protein 3 (Homo sapiens) (UniProt Q9UM47). As to the kind of experiment: small molecules binding NOTCH3 protein – biochemical, 635/667 nm fluorescence, primary screen (AID 1096). The note with it: small-molecule microarray, 635 nm fluorescence, higher = more signal.
Experiment [20] is described as follows: probe aEGFR binding to arrayed compounds – biochemical, biotinylated probe, 635/667 nm fluorescence, primary screen (AID 1097).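 Further: probe is a biotinylated anti-EGFR antibody binding compounds printed on slides; score combines fluorescence near 667 nm and signal to noise of each spot.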 The note with it: small-molecule microarray, higher = more signal.

Chain of Torsin-1A-interacting protein 2 (Homo sapiens) (Q8NFQ8 whole entry, looked up): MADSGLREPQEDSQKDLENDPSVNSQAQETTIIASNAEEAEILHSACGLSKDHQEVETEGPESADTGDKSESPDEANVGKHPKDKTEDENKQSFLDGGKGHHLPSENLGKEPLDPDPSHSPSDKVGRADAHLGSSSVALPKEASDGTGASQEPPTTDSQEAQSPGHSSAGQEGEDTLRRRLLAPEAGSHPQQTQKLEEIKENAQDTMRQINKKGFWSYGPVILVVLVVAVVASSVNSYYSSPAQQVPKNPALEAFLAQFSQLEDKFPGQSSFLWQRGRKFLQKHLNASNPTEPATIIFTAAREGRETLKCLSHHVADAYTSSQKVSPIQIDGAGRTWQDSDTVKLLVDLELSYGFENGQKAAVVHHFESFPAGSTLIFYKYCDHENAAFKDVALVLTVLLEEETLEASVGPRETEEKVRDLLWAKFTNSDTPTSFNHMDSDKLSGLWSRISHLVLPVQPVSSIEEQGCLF

For `C=CC[C@]1(C(=O)NCc2ccccc2)N=C(c2ccc(OCCCO)cc2)O[C@H]1c1ccccc1N=[N+]=[N-]`, the composite z-score in experiment [1] was -0.158; in [2] it was 1.46; in experiment [3], 0.282; in experiment [4] it was 0.399; in [5], 1.13; in [6], 1.24. The composite z-score in experiment [7] is 1.04; in [9] it was 1.08; in experiment [10] it was -0.171; in experiment [11], 1.22; in experiment [15], 3.24; in [17] it was 0.17. The figures for the composite z-score in [18], in [19] and in experiment [20] were 0.0073, 1.11 and 0.0968, respectively. Also, the z-score in experiment [8] was -0.71 (inactive); in experiment [12], -1.33 (inactive); in experiment [13] it was 0.0342 (inactive); in [14] it was 0.511 (inactive); in [16], 0.73 (inactive).

For `COc1cc(COC(C)=O)ccc1OC(C)=O`, the composite z-score in [1] was 0.299; in experiment [2] it was -0.0075; in experiment [3], 0.188; in experiment [4], 0.209; in experiment [5] it was 0.137; in [6], 0.14. Further, the composite z-score was -0.464 in experiment [7]; 0.408 in experiment [9]; 0.318 in [10]; 0.491 in experiment [11]; 0.418 in experiment [15]; 1.07 in [17]. Besides, the composite z-score in experiment [18] worked out at 0.373; in experiment [19] it was 0.279; in experiment [20], 0.643. Moreover, the z-score in [8] is -0.681 (inactive); in [12], -2.59 (inactive); in [13], -3.73 (inactive); in experiment [14], -0.724 (inactive); in experiment [16], 3.13 (inactive).

For `COCCOC(=O)N1C(=O)[C@@]2(c3cc(C#CCC(C(=O)OC)C(=O)OC)ccc31)[C@H](C(=O)N1CCN(c3ncccn3)CC1)[C@H]1C(=O)O[C@H](c3ccccc3)[C@H](c3ccccc3)N1[C@@H]2c1ccccc1OCCO`, the composite z-score in experiment [1] is -0.486; in [2], 0.51; in experiment [3], 0.0247; in experiment [4] it was 0.86; in experiment [5] it was 1.32; in experiment [6], 0.841. Besides, the composite z-score is 1.27 in experiment [7]; 0.495 in experiment [9]; -0.0346 in [10]; 1.55 in experiment [11]; 1.88 in [15]; -0.0726 in experiment [17]. Besides, the results for the composite z-score in experiment [18], in experiment [19] and in experiment [20] were 1.71, 1.06 and 0.0537, respectively. Besides, the z-score in experiment [8] was 0.131 (inactive); in experiment [12], 1.59 (inactive); in [13] it was 1.33 (inactive); in [14] it was 6.3 (inactive); in experiment [16], 0.156 (inactive).

As for `C=C(C(=O)CC[C@@H](OC(=O)c1cccnc1)c1ccccc1OCCO)C(C)C`, the composite z-score in [1] is -0.44; in [2], 0.447; in experiment [3] it was -0.119; in [4], 0.0736; in experiment [5], 0.151; in experiment [6] it was 0.21. Further, the composite z-score in experiment [7] was 0.624; in experiment [9], 0.0397; in [10], 0.0156; in [11] it was 1.44; in [15], -0.263; in experiment [17], -0.0666. The figures for the composite z-score in experiment [18], in experiment [19] and in [20] were 0.535, 0.272 and -0.0703, respectively. Further, the z-score is -0.151 (inactive) in [8]; -0.73 (inactive) in experiment [12]; -0.177 (inactive) in [13]; 0.404 (inactive) in experiment [14]; 0.144 (inactive) in experiment [16].

As to `C=CCOC(=O)[C@H]1[C@@H]2C(=O)O[C@@H](c3ccccc3)[C@@H](c3ccccc3)N2[C@@H](c2ccc(OCCOC(=O)[C@@H]3C[C@@H]4C(=O)N[C@@H](CC(C)C)C(=O)N4[C@@H]3c3ccc(O)cc3)cc2)[C@]12C(=O)Nc1ccccc12`, the composite z-score was -0.254 in [1]; 0.479 in experiment [2]; 0.0056 in experiment [3]; 0.649 in experiment [4]; 0.85 in experiment [5]; 1.02 in [6]. Further, the composite z-score worked out at 1.2 in experiment [7]; 0.0922 in [9]; 0.0201 in [10]; 1.53 in experiment [11]; 3.2 in experiment [15]; 0.115 in experiment [17]. In addition, the composite z-score was 1.49 in experiment [18], 1.1 in [19] and 0.0195 in experiment [20]. Also, the z-score in experiment [8] was 0.631 (inactive); in [12], 0.963 (inactive); in experiment [13] it was 1.32 (inactive); in experiment [14], 4.11 (inactive); in experiment [16], 0.703 (inactive).

As for `COC(=O)C(CC#Cc1ccc2c(c1)[C@]1(C(=O)N2)[C@H](C(=O)Nc2nc3ccccc3s2)[C@H]2C(=O)O[C@H](c3ccccc3)[C@H](c3ccccc3)N2[C@@H]1c1ccc(O)cc1)C(=O)OC`, the composite z-score in experiment [1] is -0.485; in experiment [2], 0.919; in [3], 0.0495; in [4], 0.621; in [5], 1.33; in experiment [6] it was 1.37. Besides, the composite z-score is 1.36 in [7]; 0.688 in experiment [9]; -0.0618 in [10]; 1.55 in [11]; 2.82 in experiment [15]; -0.0258 in experiment [17]. The composite z-score in [18] was 0.709; in experiment [19] it was 1.03; in experiment [20] it was 0.221. The z-score in experiment [8] is 1.28 (inactive); in experiment [12], 0.424 (inactive); in [13], 0.301 (inactive); in experiment [14] it was 0.746 (inactive); in [16], -1.05 (inactive).

For `CC(=O)n1cc(C(O)C2C=CC3C(=O)N(c4ccccc4)C(=O)C3N2Nc2ccc([N+](=O)[O-])cc2)c2ccccc21` (stereo not given), the composite z-score in [1] was 0.889; in experiment [2], 1.44; in experiment [3], -0.0605; in experiment [4] it was -0.0938; in experiment [5], 1.24; in experiment [6], 1.23. The composite z-score in [7] is 1.22; in experiment [9], 1.02; in [10] it was 0.0274; in [11], 1.45; in experiment [15], 3.28; in [17], 0.534. Besides, the composite z-score in experiment [18] was -0.386; in experiment [19], 1.06; in experiment [20], -0.0355. The z-score in experiment [8] was -0.438 (inactive); in experiment [12] it was -0.701 (inactive); in experiment [13] it was 0.451 (inactive); in [14], 2.05 (inactive); in experiment [16], -0.567 (inactive).

In the case of `CC1CC/C=C\[C@H]2OC34C=CCN(C(C)(C)C)C(=O)[C@H]3N(CCO)C(=O)[C@@H]4C2C(=O)O1` (stereo not given in full), the composite z-score is -0.133 in [1]; 0.0564 in [2]; -0.217 in experiment [3]; -0.749 in experiment [4]; -1.56 in experiment [5]; -1.02 in [6]. Moreover, the composite z-score in experiment [7] was 0.784; in [9], -0.529; in experiment [10], -0.0645; in experiment [11], 1.06; in experiment [15] it was 2.92; in [17], -0.0589. Also, the composite z-score in [18] is 0.112; in experiment [19], -0.916; in [20] it was -0.312. Also, the z-score is 0.0503 (inactive) in experiment [8]; -1.33 (inactive) in experiment [12]; -0.905 (inactive) in [13]; -0.471 (inactive) in experiment [14]; 1.45 (inactive) in experiment [16].

Consider `COc1cc2c(cc1O)C(C1CC1)N(Cc1sc3ccccc3c1Cl)CC2` (stereo not given), for which the composite z-score is 0.0766 in experiment [1]; 0.602 in experiment [2]; -0.135 in [3]; 0.0173 in [4]; 0.182 in experiment [5]; -0.214 in [6]. Moreover, the composite z-score is 1.23 in experiment [7]; -0.145 in [9]; -0.0994 in [10]; 0.641 in [11]; 3.15 in experiment [15]; -0.0468 in experiment [17]. The composite z-score in [18] was -0.181; in experiment [19], 0.579; in experiment [20] it was -0.149. The z-score is 0.566 (inactive) in experiment [8]; -26 (active) in experiment [12]; -20 (active) in experiment [13]; -1.46 (inactive) in experiment [14]; -0.587 (inactive) in experiment [16].
